# Compound activity deposited in PubChem by National Center for Advancing Translational Sciences (NCATS).
# FBPA coupling cs – qHTS Assay for Inhibitors of Fructose-1,6-bisphosphate Aldolase from Giardia Lamblia: Coupling assay counterscreen; activity change, negative = inhibition, % at 58.2 µM, hits read low; coupling enzyme system counterscreen, AmpLite Red fluorescence; AID 2472, 2010; 290,000 tested, 0.67% active; in the data active = activity change below about -30%
#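 Final compound at 57.5 uM, incubated 10 min at RT with coupling enzyme reagent (glyceraldehyde-3-phosphate), then 20 min with substrate and AmpLite Red detection. Fluorescence read at 525/598 nm; tests interference with the coupling assay, not aldolase inhibition.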
# Giardia kill – Small Molecules that selectively kill Giardia lamblia: qHTS; Giardia lamblia trophozoite viability; activity change, % at 7.66 µM, hits read low; 340,000 tested, 0.15% active; in the data active = activity change below about -80%; inconclusive = between about -30% and that limit;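 also: parasites exposed to compound for two days anaerobically before the ATP read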
#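 Luminescent ATP signal served as the viability read-out, measured 15-30 min after adding ATP detection reagent to trophozoites that had been incubated with compounds for 48 hrs at 37 deg C anaerobically at 100 cells/well.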
# GALK inhibitor – qHTS Assay for Inhibitors of Human Galactokinase (GALK); AID 1868, 2009; Purified GALK, Kinase-Glo residual ATP luminescence; P51570; Potency, µM (highest dose often 57.5 µM), actives largely listed as inhibitors; 270,000 tested, 0.007% active
# Target sequence (P51570 whole entry, looked up): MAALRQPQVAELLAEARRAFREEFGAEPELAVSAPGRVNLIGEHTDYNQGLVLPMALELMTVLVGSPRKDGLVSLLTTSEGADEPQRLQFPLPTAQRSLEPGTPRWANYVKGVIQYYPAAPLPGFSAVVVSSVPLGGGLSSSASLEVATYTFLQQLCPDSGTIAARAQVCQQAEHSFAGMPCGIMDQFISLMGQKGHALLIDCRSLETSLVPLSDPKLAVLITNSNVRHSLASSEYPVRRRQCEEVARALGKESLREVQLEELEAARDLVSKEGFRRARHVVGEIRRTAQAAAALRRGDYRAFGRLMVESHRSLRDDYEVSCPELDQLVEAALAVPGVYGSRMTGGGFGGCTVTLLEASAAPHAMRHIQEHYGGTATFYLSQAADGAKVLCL
#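 5 nM enzyme, 35 uM ATP, 100 uM galactose, 20 mM HEPES pH8.0, 5 mM MgCl2; 1 h RT; residual ATP by Kinase-Glo Plus luminescence, qHTS format.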
# PI4K2A block – qHTS for small molecular inhibitors of PI4K2A | Phosphatidylinositol 4-kinase type 2-alpha (Homo sapiens), Q9BTU6 | purified PI4K2A, ADP-Glo luminescence, 1 h; stronger effect = lower value | activity change, negative = inhibition, % at 76.9 µM | 420,000 tested, 0.13% active; in the data active = activity change below about -50%; inconclusive = mostly about -30% to -49%
#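 PI4K2A activity was measured by ADP-Glo luminescence: enzyme (4 ug/mL stock) and phosphatidylinositol (1.2 mM stock) in Tris pH 7.5/MgCl2/EGTA/Triton X-100 buffer were reacted with ATP (300 microM stock) for one hour at ambient temperature.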
# TrxR1 substrate – qHTS Assay for Substrates of Mammalian Selenoprotein Thioredoxin Reductase 1 (TrxR1): qHTS; Thioredoxin reductase 1, cytoplasmic (Rattus norvegicus), O89049; purified TrxR1 substrate turnover, NADPH consumption readout; Potency, µM (top dose mostly 114 µM); 390,000 tested, 0.01% active; also: nearly all actives have a fitted effect of over 50% in size
#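 Rat TrxR1, dispensed at 90 nM, was prereduced with 400 uM NADPH (final) for 5 min at ~22 deg C, then incubated with compound 15 min before 400 uM selenite. A first-read NADPH fluorescence drop versus no-compound background flagged substrates.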
# rTrxR1 inhibitor – qHTS Assay for Inhibitors of Mammalian Selenoprotein Thioredoxin Reductase 1 (TrxR1): qHTS | Potency, µM (series often up to 114 µM), most hits filed as inhibitors | 390,000 tested, 1% active | Thioredoxin reductase 1, cytoplasmic (Rattus norvegicus), O89049 | recombinant rTrxR1, NADPH fluorescence consumption, selenite substrate; also: nearly all actives have a fitted effect of over 65% in size
#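 Rat TrxR1 (90 nM in the dispensed reagent) was pre-reduced with 400 uM NADPH for 5 min at room temperature, then incubated with compound for 15 min. After 400 uM selenite was added, NADPH fluorescence (Ex 340/Em 450 nm) was followed for 8 min.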
# Numbers stand for hits; n = inactive; u = inconclusive; x = not tested or not shown; ! = a repeat was not active; [ ] = another dose, or the depositor's remark. A selection: hits, their analogues and other compounds. The true share with any hit is near 1.5%. Unless noted, calls follow the shape of the dose curve; as a rule, active = well fitted curve in the direction sought with a large enough effect; inconclusive = small, poorly fitted or top-dose-only effect, or another doubt; inactive = no such curve, though single readings can be large; an effect the other way counts as inactive or inconclusive.
SMILES,FBPA coupling cs,Giardia kill,GALK inhibitor,PI4K2A block,TrxR1 substrate,rTrxR1 inhibitor
O=C(COC(=O)c1ccc2c(c1)OCO2)NC1CCS(=O)(=O)C1 (centres undefined),n,n,n,n,n,79µM
CCN1C(C(=O)c2ccccc2)=C(OC(=O)C(C)C)c2ccccc2S1(=O)=O,x,x,x,n,n,n
CCc1c(C)c(C#N)c2nc3ccccc3n2c1NC,n,n,x,n,n,n
COc1ccccc1NC(=S)Nc1cccc2cnccc12,n,n,n,n,n,u
O=C(O)CSc1cc(NS(=O)(=O)c2ccc(Cl)cc2)c2ccccc2c1O,-53,n,n,u,n,u
COC(=O)CCC(=O)OC1(C)C(=O)C2=CN(CCCCO)C(c3ccc(OC)cc3)=CC2=C(Br)C1=O (centres undefined),-47!,x,x,x,x,x
Fc1cccc(Cl)c1C1Nc2cccc3cccc(c23)N1,n,n,n,n,n,56.2µM
CCOC(=O)/C(=C\c1cccnc1)C(=O)c1cc(C(C)=O)c(Nc2ccccc2)s1,n,n,n,n,n,3.2µM
O=c1c2ccccc2nc(/C=C/c2ccc([N+](=O)[O-])o2)n1CCCO,n,-88,n,n,n,u
Cc1cc(NS(=O)(=O)c2ccc(NC(=S)NC(=O)c3ccncc3)cc2)no1,n,n,n,n,n,n
O=C(COC(=O)c1ccc([N+](=O)[O-])o1)NC1CCCC1,x,n,x,n,n,u
O/N=C(/C[n+]1csc2ccccc21)c1ccccc1,x,x,x,x,n,n
O=C(c1cc(O)c(O)c(O)c1)c1ccc(O)c(O)c1O,x,x,x,n,x,x
CCN1C(C(=O)c2ccccc2)=C(OC(=O)COc2ccccc2)c2ccccc2S1(=O)=O,x,x,x,n,n,28µM
Cc1ccc(-c2nn(-c3ccccc3)cc2C=C2C(=O)CC(C)(C)CC2=O)cc1,n,n,n,u,n,22µM
COc1ccccc1CCNC(=O)C1CCC(=O)N(Cc2ccccc2OC)C1 (centres undefined),x,n,n,n,n,u
CC(C)(C)c1ccc(C(=O)Nc2ccc(C=C(C#N)C#N)cc2)cc1,n,n,n,n,n,3.2µM
CCN1CCN(C(c2ccccc2)c2c(O)cc(C)n(Cc3ccco3)c2=O)CC1 (centres undefined),x,x,x,n,n,7.94µM
COc1cc(C(=O)OCC(=O)NC2CCS(=O)(=O)C2)c([N+](=O)[O-])cc1OC (centres undefined),n,n,n,n,n,n
CC(C)(C)n1ncc2c(=O)n(Cc3cccc(-c4cccs4)c3)cnc21,x,x,x,x,n,n
COC(=O)c1ccccc1NC(=O)c1nc(S(=O)(=O)Cc2cccc(C)c2)ncc1Cl,x,x,x,n,n,1.4µM
Cc1ccc(NC(=O)C2CCN(C(=O)c3cnn(-c4ccccc4)c3-n3cccc3)CC2)cc1C,x,x,x,n,n,n
Cc1cc(Cl)ccc1OCC(=O)Nc1cccc(-c2nc3ccccc3o2)c1,x,x,x,x,n,n
O=C(/C=C/c1cccc(Cl)c1)c1ccc([N+](=O)[O-])o1,x,n,x,n,n,1.6µM
O=c1c([N+](=O)[O-])cccn1Cc1cccc(Br)c1,n,-85,x,n,n,n
SMILES,FBPA coupling cs,Giardia kill,GALK inhibitor,PI4K2A block,TrxR1 substrate,rTrxR1 inhibitor
CSc1nc(N(C)CCO)c2sc3nc(-c4ccco4)c4c(c3c2n1)CCC4,n,n,n,u,n,7.1µM
COc1ccc(C(=O)c2nccc3cc(OC)c(OC)cc23)cc1OC,x,n,x,u,n,n
Cc1cccc(NC(c2ccc(C)s2)c2ccc3ccc(C)nc3c2O)n1 (centres undefined),n,n,n,n,n,70.8µM
N#C/C(=C\c1ccc(-c2ccc(C(=O)O)cc2)o1)C(=O)Nc1ccccc1C(=O)O,x,x,x,n,n,u
O=C(Nc1ccc(Cl)cc1)Nc1ccc(Cl)c(C(F)(F)F)c1,x,x,x,n,x,x
CCCOc1ccccc1NC(=O)/C=C/C(N)=O,n,n,n,n,n,12.6µM
Cc1cccc(-n2c(C)nnc2SCC(=O)NC(C)c2ccco2)c1 (centres undefined),x,x,x,x,n,n
COc1ccc(S[C@]2(C(=O)N(C)C)CC(=O)N(C(=O)C3CC3)[C@@H]2c2ccc(OC)cc2)cc1,x,x,x,n,x,x
Cc1ccccc1NCC(=O)N/N=C/c1ccc[nH]1,x,x,x,n,x,x
Cn1nnnc1Sc1ncnc2scc(-c3ccc[nH]3)c12,x,n,x,n,n,50.1µM
Cc1c(NC2=C(Cl)C(=O)N(c3ccccc3Cl)C2=O)c(=O)n(-c2ccccc2)n1C,n,n,x,n,n,20µM
COc1ccc(Nc2c3c(nc4ccc(NC(=O)c5cc(Cl)ccc5OC)cc24)CCCC3)cc1OC,x,x,x,n,n,n
Cc1cccc(NC(=O)CSc2ncc(-c3ccc(Br)cc3)[nH]2)c1,x,x,x,n,n,n
COc1ccc(C(C#N)N2CCC(c3ccccc3)=N2)cc1 (centres undefined),n,n,n,n,n,16µM
C/C(Cn1cnc([N+](=O)[O-])n1)=N\NC(=O)c1ccncc1,n,n,x,n,n,u
Clc1ccc2oc(-c3ccccc3)cc(=NCCCN3CCOCC3)c2c1,n,-87,n,n,n,n
O=[N+]([O-])c1ccc(O)c2cccnc12,n,n,n,n,n,n
Cc1ccc(C)c2[nH]c(=O)c(C(c3nnnn3Cc3ccco3)N3CCc4ccccc4C3)cc12 (centres undefined),-34,n,n,n,n[11.4 µM],n[11.4 µM]
CN(C(=O)COC(=O)c1ccc(Br)c([N+](=O)[O-])c1)c1c(N)n(Cc2ccccc2)c(=O)[nH]c1=O,x,n,x,n,n,40µM
COc1ccc(C(Nc2cc(C)ccn2)c2ccc3ccc(C)nc3c2O)cc1 (centres undefined),n,n,n,n,n,14.1µM
COc1cc(C2CC(=O)N3CN(c4ccccc4C)CSC3=C2C#N)cc(OC)c1OC (centres undefined),-36,x,n,x,x,x
COc1ccc(-c2nc(CS(=O)CC(=O)NC3CCCCCC3)c(C)o2)cc1 (centres undefined),n,n,n,n,n,u
Cc1ccc(NC(=O)Cc2ccc(-n3c(C)nc4cccnc43)cc2)c(Cl)c1,x,x,x,n,n,n
